Measured values from article PMC5540273 (PLoS ONE, 2017).

The molecules below were run on CDKL1. Settings: concentration: 1 μM, replicates: in singlicate; n = 1.
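Also: KINOMEscan kinase panel screen.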

First: Cc1c(Cn2ccn3c(=O)cc(N4CCOCC4)nc23)cccc1C(F)(F)F [GSK2289044]
Second: O=c1cc(N2CCOCC2)nc2n(Cc3cccc(Cl)c3Cl)ccn12 [GSK2286295]
The “%Inh” value of the first is higher: 3% for the first, 0% for the second.

First: Cc1ccc(NC(=O)Nc2cccc(Cl)c2)cc1-c1ccc(C(=O)Nc2ccncc2)cc1 [GSK1398468]
Second: Cc1ccc(C(=O)Nc2ccc(Nc3ccnc4cc(-c5ccccn5)ccc34)cc2O)cc1.Cl [GW440146]
The “%Inh” value of the first is higher: 13% for the first, 0% for the second.

Going from `Cl.Oc1ccc(-c2nc(-c3ccccc3)[nH]c2-c2ccncc2)cc1` [SB-428218] to `CS(=O)(=O)c1ccc(-c2nc3n(c2-c2ccncc2)CCC3)cc1` [SKF-105942], the “%Inh” value rises from 0% to 28%.

Going from `C[C@@H]1CCCCN1c1cc(-c2ccc3c(N)n[nH]c3c2)nc(N)n1` [GSK2258759] to `O=C(Nc1n[nH]c2cc(-c3cccc(F)c3F)ccc12)C1CC1` [SB-733894], the “%Inh” value rises from 6% to 37%.

`COC(=O)c1c(-c2ccccc2)c2cc(C(=O)O)ccc2c(=O)n1Cc1ccccc1` and `COc1ccc(C2=C(Nc3cccc(C(=O)O)c3)C(=O)NC2=O)cc1` [SB-390765] are the same in “%Inh” value: 0% for the first, 0% for the second.

Compared with `Cc1cccc(-c2nc(Nc3ccc4[nH]ncc4c3)c3ccccc3n2)n1` [GW857175], `Cc1cccc(-c2nc(C)cc(Nc3ccncc3)n2)n1` [GSK257997] is higher in “%Inh” value: 0% for the first, 3% for the second.

First: Nc1nc(-c2nccs2)c(-c2ccnc3ccccc23)s1 [GW693542]
Second: NC(=O)c1nnc2ccccc2c1N
The “%Inh” value of the first is lower: 0% for the first, 44% for the second.

Going from `Cc1c(O)cccc1Nc1ccnc2ccc(C(F)(F)F)cc12.Cl` [GW466413] to `COc1ccc(Nc2nccc(-c3cccc(NC(=O)c4cc5cc(F)ccc5[nH]4)c3)n2)cc1` [GSK1229782], the “%Inh” value rises from 0% to 12%.

First: O=C(Nc1ccc2c(c1)OCO2)NC1CCN(c2ccnc(Nc3ccc(F)cc3)n2)C1 (centres unmarked) [GSK1379724]
Second: Clc1cc(Cl)cc(Nc2ccnc(Nc3cc(Cl)cc(Cl)c3)n2)c1 [GSK175726]
The “%Inh” value of the first is lower: 0% for the first, 11% for the second.

Going from `Cc1ccccc1-n1cnc2c(N)ncnc21` [SKF-97510] to `COc1cccc(-c2cc(-c3c[nH]nc3-c3ccccn3)ccn2)c1` [GW680338], the “%Inh” value falls from 14% to 0%.

Going from `Cc1cccc(-c2nc(-c3ccc(S(C)(=O)=O)cc3)sc2-c2ccnc(NCCc3ccccc3)c2)c1` to `Cc1nnc(-c2ccc3occ(-c4ccc(S(C)=O)cc4)c3c2)[nH]1` (centres unmarked), the “%Inh” value falls from 14% to 0%.

For `O=C(Nc1n[nH]c2nc(-c3nccs3)c(Br)cc12)C1CC1` [SB-742251], the “%Inh” value was 24%.
